{
  "source": "paper PMC9911399",
  "about": "“Two distinct binding modes provide the RNA-binding protein RbFox with extraordinary sequence specificity”",
  "binders": {"B1": {"name": "UCCGUCU (DNA:RNA)", "RNA": "GGGAGACCGGAAUUCAGAUUGUCCUCCGUCUUUAAAUCCCGUCGUAGCCACCA", "DNA 1": "CAATCTGAATTCCGGTCTCCC", "DNA 2": "TGGTGGCTACGACGGGATT"}, "B2": {"name": "GGCAGGC (DNA:RNA)", "RNA": "B1 RNA with U25G, C26G, G28A, U29G, C30G, U31C", "DNA 1": "CAATCTGAATTCCGGTCTCCC", "DNA 2": "TGGTGGCTACGACGGGATT"}, "B3": {"name": "AAGCGUG (DNA:RNA)", "RNA": "GGGAGACCGGAAUUCAGAUUGUCCAAGCGUGUUAAAUCCCGUCGUAGCCACCA", "DNA 1": "CAATCTGAATTCCGGTCTCCC", "DNA 2": "TGGTGGCTACGACGGGATT"}, "B4": {"name": "UUGAUCA (DNA:RNA)", "RNA": "B1 RNA with C26U, C27G, G28A, U31A", "DNA 1": "CAATCTGAATTCCGGTCTCCC", "DNA 2": "TGGTGGCTACGACGGGATT"}, "B5": {"name": "GGGCUGG (DNA:RNA)", "RNA": "B3 RNA with A25G, A26G, G29U, U30G", "DNA 1": "CAATCTGAATTCCGGTCTCCC", "DNA 2": "TGGTGGCTACGACGGGATT"}, "B6": {"name": "AACCGCC (DNA:RNA)", "RNA": "B3 RNA with G27C, U30C, G31C", "DNA 1": "CAATCTGAATTCCGGTCTCCC", "DNA 2": "TGGTGGCTACGACGGGATT"}, "B7": {"name": "UCGCAUA (DNA:RNA)", "RNA": "B3 RNA with A25U, A26C, G29A, G31A", "DNA 1": "CAATCTGAATTCCGGTCTCCC", "DNA 2": "TGGTGGCTACGACGGGATT"}, "B8": {"name": "UCGCAUC (DNA:RNA)", "RNA": "B3 RNA with A25U, A26C, G29A, G31C", "DNA 1": "CAATCTGAATTCCGGTCTCCC", "DNA 2": "TGGTGGCTACGACGGGATT"}, "B9": {"name": "UCGCAUG (DNA:RNA)", "RNA": "B3 RNA with A25U, A26C, G29A", "DNA 1": "CAATCTGAATTCCGGTCTCCC", "DNA 2": "TGGTGGCTACGACGGGATT"}, "B10": {"name": "GUAAGUA (DNA:RNA)", "RNA": "B3 RNA with A25G, A26U, G27A, C28A, G31A", "DNA 1": "CAATCTGAATTCCGGTCTCCC", "DNA 2": "TGGTGGCTACGACGGGATT"}, "B11": {"name": "UCACAAA (DNA:RNA)", "RNA": "B1 RNA with C27A, G28C, U29A, C30A, U31A", "DNA 1": "CAATCTGAATTCCGGTCTCCC", "DNA 2": "TGGTGGCTACGACGGGATT"}, "B12": {"name": "GAGCAAA (DNA:RNA)", "RNA": "B3 RNA with A25G, G29A, U30A, G31A", "DNA 1": "CAATCTGAATTCCGGTCTCCC", "DNA 2": "TGGTGGCTACGACGGGATT"}, "B13": {"name": "CUUUGUC (DNA:RNA)", "RNA": "B3 RNA with A25C, A26U, G27U, C28U, G31C", "DNA 1": "CAATCTGAATTCCGGTCTCCC", "DNA 2": "TGGTGGCTACGACGGGATT"}, "B14": {"name": "AUCCCAA (DNA:RNA)", "RNA": "B3 RNA with A26U, G27C, G29C, U30A, G31A", "DNA 1": "CAATCTGAATTCCGGTCTCCC", "DNA 2": "TGGTGGCTACGACGGGATT"}, "B15": {"name": "GGAUUCA (DNA:RNA)", "RNA": "B1 RNA with U25G, C26G, C27A, G28U, U31A", "DNA 1": "CAATCTGAATTCCGGTCTCCC", "DNA 2": "TGGTGGCTACGACGGGATT"}, "B16": {"name": "GGAAUCG (DNA:RNA)", "RNA": "B1 RNA with U25G, C26G, C27A, G28A, U31G", "DNA 1": "CAATCTGAATTCCGGTCTCCC", "DNA 2": "TGGTGGCTACGACGGGATT"}, "B17": {"name": "CGGAUCG (DNA:RNA)", "RNA": "B3 RNA with A25C, A26G, C28A, G29U, U30C", "DNA 1": "CAATCTGAATTCCGGTCTCCC", "DNA 2": "TGGTGGCTACGACGGGATT"}, "B18": {"name": "GGGAUCA (DNA:RNA)", "RNA": "B1 RNA with U25G, C26G, C27G, G28A, U31A", "DNA 1": "CAATCTGAATTCCGGTCTCCC", "DNA 2": "TGGTGGCTACGACGGGATT"}, "B19": {"name": "GGGAUCG (DNA:RNA)", "RNA": "B3 RNA with A25G, A26G, C28A, G29U, U30C", "DNA 1": "CAATCTGAATTCCGGTCTCCC", "DNA 2": "TGGTGGCTACGACGGGATT"}, "B20": {"name": "GGAUCGU (DNA:RNA)", "RNA": "B1 RNA with U25G, C26G, C27A, G28U, U29C, C30G", "DNA 1": "CAATCTGAATTCCGGTCTCCC", "DNA 2": "TGGTGGCTACGACGGGATT"}, "B21": {"name": "CGGAUCA (DNA:RNA)", "RNA": "B1 RNA with U25C, C26G, C27G, G28A, U31A", "DNA 1": "CAATCTGAATTCCGGTCTCCC", "DNA 2": "TGGTGGCTACGACGGGATT"}, "B22": {"name": "GGAUCCG (DNA:RNA)", "RNA": "B3 RNA with A25G, A26G, G27A, C28U, G29C, U30C", "DNA 1": "CAATCTGAATTCCGGTCTCCC", "DNA 2": "TGGTGGCTACGACGGGATT"}, "B23": {"name": "GGGAUCC (DNA:RNA)", "RNA": "B1 RNA with U25G, C26G, C27G, G28A, U31C", "DNA 1": "CAATCTGAATTCCGGTCTCCC", "DNA 2": "TGGTGGCTACGACGGGATT"}},
  "note": "Substitutions are numbered along the chain they refer to; changes in the protein carry UniProt numbers. In all, about 16,000 sequences were measured (“ka relative to ugcaugu”: median about 0.0091, highest 2% from about 0.032 on). Only a selection was taken, and the highest values are over-represented in it overall.",
  "data": [
    {"molecular_target": "T1, RBFOX1 RRM (Homo sapiens, UniProt Q9NWB1 109-208)", "T1 sequence": "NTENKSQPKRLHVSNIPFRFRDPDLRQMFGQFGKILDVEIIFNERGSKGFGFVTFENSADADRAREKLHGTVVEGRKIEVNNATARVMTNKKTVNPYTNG", "test": "EMSA; HiTS-Eq, 1 nM pool, 10 min; buffer printed only for the single-RNA assays: 10 mM Tris pH 7.5, 150 mM NaCl, 3.4 mM EDTA, 0.001% NP-40, 30 C", "settings": "tags: His6 N-terminal (pET28a); label: 5' 32P", "in_short": "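Purified wild-type or mutant RbFox RRM at increasing concentrations was equilibrated with 1 nM of 5′-radiolabelled RNA carrying 7 randomized nucleotides for 10 min in 50 µL. Unbound RNA was separated by 8% native PAGE and sequenced. Relative association constants came from read-count changes of each RNA species compared with the control reaction, normalised to the cognate motif.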", "values": [
      {"binder": "B1", "binding signal": "0.0154 KA relative to UGCAUGU"},
      {"binder": "B2", "binding signal": "0.0103 KA relative to UGCAUGU"},
      {"binder": "B3", "binding signal": "0.0169 KA relative to UGCAUGU"},
      {"binder": "B4", "binding signal": "0.0152 KA relative to UGCAUGU"},
      {"binder": "B5", "binding signal": "0.0301 KA relative to UGCAUGU"},
      {"binder": "B6", "binding signal": "0.00718 KA relative to UGCAUGU"},
      {"binder": "B7", "binding signal": "0.00838 KA relative to UGCAUGU"},
      {"binder": "B8", "binding signal": "0.0121 KA relative to UGCAUGU"},
      {"binder": "B9", "binding signal": "0.809 KA relative to UGCAUGU"},
      {"binder": "B10", "binding signal": "0.00628 KA relative to UGCAUGU"},
      {"binder": "B11", "binding signal": "0.00202 KA relative to UGCAUGU"},
      {"binder": "B12", "binding signal": "0.00616 KA relative to UGCAUGU"},
      {"binder": "B13", "binding signal": "0.0202 KA relative to UGCAUGU"},
      {"binder": "B14", "binding signal": "0.00187 KA relative to UGCAUGU"},
      {"binder": "B15", "binding signal": "0.0122 KA relative to UGCAUGU"},
      {"binder": "B16", "binding signal": "0.0216 KA relative to UGCAUGU"},
      {"binder": "B17", "binding signal": "0.0358 KA relative to UGCAUGU"},
      {"binder": "B18", "binding signal": "0.0351 KA relative to UGCAUGU"},
      {"binder": "B19", "binding signal": "0.0449 KA relative to UGCAUGU"},
      {"binder": "B20", "binding signal": "0.0112 KA relative to UGCAUGU"},
      {"binder": "B21", "binding signal": "0.0199 KA relative to UGCAUGU"},
      {"binder": "B22", "binding signal": "0.00934 KA relative to UGCAUGU"},
      {"binder": "B23", "binding signal": "0.0157 KA relative to UGCAUGU"}
    ]}
  ]
}
